The values below come from PubChem BioAssay (NCI).

What all share (assay): NCI-60 one-dose screen, 48 h (100 = growth as untreated, 0 = no growth, -100 = all killed)
In one assay the test system is DU-145 prostate. The conditions noted are these: 10 µM unless noted.
For another assay, the system named is K-562 leukemia. The conditions noted are these: 10 µM unless noted.
The next assay deals with MALME-3M melanoma. The conditions noted are these: 10 µM unless noted.
For the next assay, the system named is MDA-MB-231 breast. The conditions noted are these: 10 µM unless noted.
The next assay concerns SF-268 CNS. The conditions noted are these: 10 µM unless noted.
The next assay deals with SF-295 CNS. The conditions noted are these: 10 µM unless noted.
Another assay has as its system SF-539 CNS. The following applies: 10 µM unless noted.
Another assay has as its system M14 melanoma. The following applies: 10 µM unless noted.
Another assay relates to RXF 393 renal. The conditions noted are these: 10 µM unless noted.
Another assay deals with UACC-257 melanoma. The following applies: 10 µM.

Each structure is given as a SMILES string. Compounds without any hit were thinned out: in the full panel of roughly 83,000, 20% have a hit.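 For each line, cells grew in 96-well plates with the test compound present at a single concentration for 48 hours.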 Values without a mark were called inactive. Activity calls are given as the source filed them. The calls were made as follows: active = growth percent below 10; inactive = the rest.

Turning to `CSc1ccccc1C#C/C=C\C#Cc1ccccc1N1CCCCC1=O`, the growth in the assay with DU-145 prostate was 107%; in the assay with K-562 leukemia it was 143%; with MALME-3M melanoma, 89.2%; with MDA-MB-231 breast it was 90.8%; in the assay on SF-268 CNS it was 101%; in the assay on SF-295 CNS, 111%. In addition, the growth in the assay with SF-539 CNS was 93.4%; in the assay on M14 melanoma it was 104%.
In the case of `C#CCN1C(=O)/C(=c2\sc3n(c2=O)NC2C(N=3)N(CC)C(=O)N2CC)c2ccccc21` (stereo unspecified), the growth in the assay on DU-145 prostate is 41%; in the assay with K-562 leukemia, 3.27% (active); with MALME-3M melanoma it was 51.5%; in the assay with MDA-MB-231 breast, 69.9%; in the assay with SF-268 CNS it was 75.5%; in the assay with SF-295 CNS it was 86.7%. Further, the growth was 38.7% in the assay on SF-539 CNS and 80.7% with M14 melanoma.
Turning to `C=CC(=O)N[C@H](/C=C/C(=O)OCC)Cc1ccc(-c2cc(Cl)cc(Cl)c2)cc1`, the growth in the assay with DU-145 prostate is 91.1%; in the assay with K-562 leukemia it was 89.4%; with MALME-3M melanoma, 87.6%; in the assay with MDA-MB-231 breast, 72.9%; in the assay with SF-268 CNS, 84.7%; with SF-295 CNS it was 83.1%. Moreover, the growth is 99.9% in the assay on SF-539 CNS and 88.7% in the assay with M14 melanoma.
Take `COc1cccc2cc(-c3cc4ccccc4[nH]3)c(=NC(=O)c3ccc(Cl)cc3)oc12`: the growth was 85.5% in the assay with DU-145 prostate; 39.7% in the assay on K-562 leukemia; 58.5% in the assay on MALME-3M melanoma; 54.3% in the assay with MDA-MB-231 breast; 53.5% in the assay with SF-268 CNS; 67.3% in the assay with SF-295 CNS. The growth is 58.2% with SF-539 CNS and -28.9% (active) in the assay on M14 melanoma.
For the molecule `CCC(c1ccc(OC)cc1)C(CC)c1ccc(OCC[N+](C)(C)C)cc1` (stereo unspecified), the growth in the assay with DU-145 prostate was 91.9%; in the assay with K-562 leukemia it was 24.7%; in the assay on MALME-3M melanoma, 58%; in the assay on RXF 393 renal it was 99.6%; with SF-268 CNS, 40.8%; in the assay with SF-295 CNS, 78.6%. The results for the growth with SF-539 CNS and with M14 melanoma were 41.9% and 64%, respectively.
As to `c1ccc2nc(-c3ccc4ccccc4n3)ccc2c1`, the growth in the assay with DU-145 prostate was 106%; with K-562 leukemia it was 93.3%; in the assay with MALME-3M melanoma it was 83.5%; with RXF 393 renal it was 117%; with SF-268 CNS it was 95.9%; with SF-295 CNS, 93.5%. In addition, the values for the growth in the assay on SF-539 CNS, in the assay on UACC-257 melanoma and in the assay with M14 melanoma were 88.3%, 106% and 90.2%, respectively.
For the molecule `COc1ccc(/C=C/C(=O)c2ccc(B(O)O)cc2)cc1O`, the growth was 75.6% in the assay on DU-145 prostate; 24.6% in the assay with K-562 leukemia; 90.8% in the assay with MDA-MB-231 breast; 81.4% in the assay with RXF 393 renal; 81.6% in the assay with SF-268 CNS; 98.5% in the assay with SF-295 CNS. Also, the growth in the assay with SF-539 CNS was 71.3%; with UACC-257 melanoma, 94.3%; in the assay on M14 melanoma, 74.1%.
For `CCCCC(N)(C(=O)O)C1CCCC1` (stereo unspecified), the growth in the assay on DU-145 prostate is 122%; with MALME-3M melanoma, 127%; in the assay on MDA-MB-231 breast, 105%; in the assay on RXF 393 renal it was 106%; in the assay on SF-268 CNS it was 107%; in the assay with SF-295 CNS it was 98.8%. Moreover, the growth was 96.7% in the assay on SF-539 CNS, 87.2% with UACC-257 melanoma and 107% in the assay with M14 melanoma.
Consider `COc1cc(C2C=C(C)N=C3SC(C)=NN32)cc(OC)c1OC` (stereo unspecified), for which the growth was 108% in the assay on DU-145 prostate; 107% in the assay with K-562 leukemia; 111% in the assay on MDA-MB-231 breast; 114% in the assay on RXF 393 renal; 105% with SF-268 CNS; 111% with SF-295 CNS. The figures for the growth in the assay with SF-539 CNS, in the assay on UACC-257 melanoma and in the assay with M14 melanoma were 114%, 106% and 102%, respectively.
`Cc1ccc(C2=NN(c3ccc(S(N)(=O)=O)cc3)C(c3cn(-c4ccccc4)nc3-c3ccccc3)C2)cc1` (stereo unspecified): the growth in the assay on DU-145 prostate was 65.7%; with K-562 leukemia, 21.9%; in the assay on MDA-MB-231 breast it was 82.7%; with RXF 393 renal, 95.8%; with SF-268 CNS it was 42.7%; in the assay with SF-295 CNS it was 104%. The figures for the growth in the assay with SF-539 CNS, with UACC-257 melanoma and in the assay with M14 melanoma were 112%, 98.8% and 96.1%, respectively.
For the molecule `CC(=O)Nc1ccc(S(=O)(=O)N2C(=O)CCC2C(=O)Nc2ccc(Br)cc2)cc1` (stereo unspecified), the growth was 44.2% with DU-145 prostate; 0.475% (active) in the assay on K-562 leukemia; 34.4% in the assay on MDA-MB-231 breast; 57.4% in the assay on RXF 393 renal; 47.6% in the assay on SF-268 CNS; 13.1% with SF-295 CNS. Besides, the growth was 42.1% in the assay on SF-539 CNS, 30.4% in the assay on UACC-257 melanoma and 36.9% with M14 melanoma.
In the case of `Nc1nc(-c2ccccc2)cs1`, the growth was 104% with DU-145 prostate; 114% with K-562 leukemia; 104% in the assay with MDA-MB-231 breast; 120% in the assay on RXF 393 renal; 96.4% in the assay with SF-268 CNS; 104% in the assay on SF-295 CNS. The growth in the assay with SF-539 CNS is 99.1%; with UACC-257 melanoma it was 98.5%; in the assay on M14 melanoma it was 97.2%.
`CNC(C)=O`: the growth with DU-145 prostate was 99.5%; in the assay on K-562 leukemia, 90.3%; in the assay on MALME-3M melanoma it was 86.1%; with RXF 393 renal, 105%; in the assay on SF-268 CNS it was 98.4%; in the assay with SF-295 CNS, 93.7%. For the same molecule, the growth with SF-539 CNS is 89.8%; in the assay on UACC-257 melanoma, 102%; in the assay on M14 melanoma it was 108%.
As for `CC(=O)Nc1ccc(S(=O)(=O)N2C(=O)CCC2C(=O)Nc2ccccc2)cc1` (stereo unspecified), the growth in the assay on DU-145 prostate is 50.2%; in the assay on K-562 leukemia, 11.8%; with MDA-MB-231 breast, 25.6%; in the assay with RXF 393 renal, 57.7%; in the assay with SF-268 CNS, 61.9%; with SF-295 CNS, 1.91% (active). For the same molecule, the growth in the assay with SF-539 CNS was -22% (active); in the assay on UACC-257 melanoma, 33.7%; in the assay with M14 melanoma, 10.3%.
